The text below walks through data of PMC7819943, “Rice protein-binding microarrays: a tool to detect cis-acting elements near promoter regions in rice”.

Over roughly 39,000 sequences, “fluorescence intensity (a.u.)” has its median near 4,300; the highest 2% begin near 39,000. Many of the other results were omitted from the sample, so the highest values are more common in it than they were.

The assay concerns the target T1, OsSMF1 (Oryza sativa, UniProt Q6ZLB0 1-436).
T1 sequence: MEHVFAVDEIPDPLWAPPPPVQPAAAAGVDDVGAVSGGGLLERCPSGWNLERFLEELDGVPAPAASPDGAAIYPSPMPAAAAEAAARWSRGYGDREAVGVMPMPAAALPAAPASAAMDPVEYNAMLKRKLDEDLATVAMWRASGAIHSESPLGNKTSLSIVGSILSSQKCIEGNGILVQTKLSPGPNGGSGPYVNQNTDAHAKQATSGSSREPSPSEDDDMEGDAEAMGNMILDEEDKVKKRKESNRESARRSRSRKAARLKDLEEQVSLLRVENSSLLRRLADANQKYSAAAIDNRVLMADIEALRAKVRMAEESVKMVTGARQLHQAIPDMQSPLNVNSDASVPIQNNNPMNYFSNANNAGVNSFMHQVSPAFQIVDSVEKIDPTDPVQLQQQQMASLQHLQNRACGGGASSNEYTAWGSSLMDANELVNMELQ
In words: protein-binding microarray (RPBM); PBS, 2% BSA, 51.3 ng/ul salmon testes DNA, 50 uM zinc acetate, 200 nM TF, 25 C, 1 h; high values mean tight binding. As to conditions: protein: recombinant; tags: N-terminal polyhistidine and DsRed monomer fusion (pET32a); chain copies: 2; label: CyDye5-dUTP incorporated in the synthesized complementary strand; 3' TTTTT single-stranded linker to array surface; dsDNA, one strand shown. An outline of the steps:
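The binding signal is fluorescence intensity per feature, in arbitrary units, read on an Axon 4000B scanner. Polyhistidine- and DsRed-tagged transcription factors (N-terminal fusions) from E. coli BL21-CodonPlus were purified on Ni–NTA and applied at 200 nM for 1 h at 25 °C to a double-stranded, BSA-blocked custom Agilent array in buffer with 50 µM zinc acetate.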
As for “TATCATTTGTCAAACACACCCATATCCCATTTGCCAATCACGGAGTCACCTAGTGCAG”, the binding signal is 3890 fluorescence intensity (a.u.).
In the case of “ACCAGTCCCAAATCAAACAGTCCTACTAGTTGCATTTTGTCGGAGTCACCTAGTGCAG” it was 47200 fluorescence intensity (a.u.); in that of “AACGTCGGTTCCCAAACATTTGTTTTCCTTACCAATCGGGCGGAGTCACCTAGTGCAG”, 3490 fluorescence intensity (a.u.).
For “TCAATCATGAGGACATGGTAATATATTGCTTGTGTTGCTTCGGAGTCACCTAGTGCAG”, the binding signal was 3550 fluorescence intensity (a.u.).
“AATTATAAAATCCAGAAAATAAACTAAGAACTGAAAACTACGGAGTCACCTAGTGCAG”: the binding signal was 5060 fluorescence intensity (a.u.).
Consider “GTGTGAAACTCATACAAATATAAAATTACTGAACTACCGTCGGAGTCACCTAGTGCAG”, for which the binding signal is 49600 fluorescence intensity (a.u.).
“ACAAATACTGATACATATACCTATACGTATGCGTCACCGTCGGAGTCACCTAGTGCAG”: the binding signal is 8380 fluorescence intensity (a.u.).
Consider “TCAGGATGACTCGAAGTCGAATCCGCGTAATACGCTGGCGCGGAGTCACCTAGTGCAG”, for which the binding signal was 3370 fluorescence intensity (a.u.).
As to “CCATCACCTCGTCGTCCCCGTCACCGCGCCTCTCCCGCTGCGGAGTCACCTAGTGCAG”, the binding signal was 3780 fluorescence intensity (a.u.).
Under “TTGAATGGTGATGTAACTTGCATGGTTCTACACTTGATGACGGAGTCACCTAGTGCAG” stands 3610 fluorescence intensity (a.u.); under “TAATTCCAAGCTTGTTTCACCGACCTGCCAAACTCGATTGCGGAGTCACCTAGTGCAG”, 3270 fluorescence intensity (a.u.); under “CTCCGATGGAAGCCACGTCCTGTCCAATTCCCAAACTAACCGGAGTCACCTAGTGCAG”, 4220 fluorescence intensity (a.u.).
Under “GGGCAGCGCTAACCCAAAGCTCCTGCGATTCCAAACCGACCGGAGTCACCTAGTGCAG” stands 64800 fluorescence intensity (a.u.); under “AAGGTGATAGGGTCTCAAGTACGTCATTATGAATGTAAATCGGAGTCACCTAGTGCAG”, 3910 fluorescence intensity (a.u.); under “TTTGACATAGATGTGTTCCTCTAATGACATAGATGTGTTCCGGAGTCACCTAGTGCAG”, 3230 fluorescence intensity (a.u.).
“ACCACTCTACCACAACCATTACGCTATCCGCCACGAGCAACGGAGTCACCTAGTGCAG”: the binding signal was 3270 fluorescence intensity (a.u.).
Take “CCCCTCCGCCTCGTCCCCATCGGCCACTGCCACCACCGCCCGGAGTCACCTAGTGCAG”: the binding signal was 3700 fluorescence intensity (a.u.).
Regarding “AAACATCATATCAAATCTTTGGACATAGGTATAGAATATTCGGAGTCACCTAGTGCAG”, the binding signal was 8890 fluorescence intensity (a.u.).
In the case of “GCTGCACGGCCGCGGCGTGGCGCTGACGGCGACGGTGAGGCGGAGTCACCTAGTGCAG” it was 5740 fluorescence intensity (a.u.).
Under “ACGGTAGGAGCTGCAGCGGTCGGGGTGGGAGCAGGGGTCGCGGAGTCACCTAGTGCAG” stands 3440 fluorescence intensity (a.u.).
As to “ACTGGAGCTAACCGCTGACGTGGCATTCCACGTAGGCAACCGGAGTCACCTAGTGCAG”, the binding signal is 42500 fluorescence intensity (a.u.).
Under “CAGGCTACAGGGCATTTGTGTCATTTTGCAAGAAGGCATACGGAGTCACCTAGTGCAG” stands 3380 fluorescence intensity (a.u.); under “GATCTAGCCGACTCGATCCCGCCGATGACGATTCCATCCCCGGAGTCACCTAGTGCAG”, 39300 fluorescence intensity (a.u.).
Take “CCGGATATGTTCTCGTAGTTTATATACGTTCATGATGACACGGAGTCACCTAGTGCAG”: the binding signal was 3450 fluorescence intensity (a.u.).
Under “GATATATATACGCGTTCATCAGCGTACGTTCTTATAGCTACGGAGTCACCTAGTGCAG” stands 40100 fluorescence intensity (a.u.); under “ATATAGATCATCATCAAGACTACGTATTATTCACTATTCACGGAGTCACCTAGTGCAG”, 3160 fluorescence intensity (a.u.).
Regarding “TTTCTCGGAATTTCTGGAAATTTTCTTGGAATTAGTAGAACGGAGTCACCTAGTGCAG”, the binding signal is 65500 fluorescence intensity (a.u.).
Take “TCTGCCGCCGGCCGCGGCGAGGGATGGCATTGGCGTGGCGCGGAGTCACCTAGTGCAG”: the binding signal is 3550 fluorescence intensity (a.u.).
In the case of “TCCAAATAGCACGTACGCATGCATGCGTCCATGCCATCTCCGGAGTCACCTAGTGCAG”, the binding signal was 3270 fluorescence intensity (a.u.).
Consider “TATTCTGATTGGAACTTATGAGTCTTGAATTCTTGATTCTCGGAGTCACCTAGTGCAG”, for which the binding signal is 29700 fluorescence intensity (a.u.).
On to “CGGCCTATAAGTACTCCATCCCGCCGGCCGGCCGGTGACTCGGAGTCACCTAGTGCAG”, for which the binding signal is 3370 fluorescence intensity (a.u.).
Turning to “AGTAGAGAGATCTTGACAAAGTCATCGGTGATGAAGTCGACGGAGTCACCTAGTGCAG”, the binding signal is 3570 fluorescence intensity (a.u.).
As for “CATCATCATCTCTTCTCCTCTCTCTCTCTCTTTCCTTTTCCGGAGTCACCTAGTGCAG”, the binding signal was 8580 fluorescence intensity (a.u.).
Take “AGAAAAGAAAACGCGGCAATAAACAATGACACGGCCTGTCCGGAGTCACCTAGTGCAG”: the binding signal is 4200 fluorescence intensity (a.u.).
Regarding “TCCTCCTCGTCGTCATCTCCAACTCCCTCCCGCTCCCTTCCGGAGTCACCTAGTGCAG”, the binding signal was 5660 fluorescence intensity (a.u.).
Under “GATGGAGACCCTGTGCGAACTGACAGTAATAGGGCTGGAACGGAGTCACCTAGTGCAG” stands 39400 fluorescence intensity (a.u.); under “GATAAAGGTCTCTATTTGCATGACATATATCGTTACTATACGGAGTCACCTAGTGCAG”, 3570 fluorescence intensity (a.u.).
Take “TGGCCCAACACATCAACGTTACATCACGGGCTTTAACGTTCGGAGTCACCTAGTGCAG”: the binding signal is 3290 fluorescence intensity (a.u.).
Under “CTGCTTGAATCCTTCTCGCTGAGCTGGCCTGCAGCCTTTTCGGAGTCACCTAGTGCAG” stands 7190 fluorescence intensity (a.u.); under “GTGGAAAAGCCAAAGGCAAAGGCAAACCACGCGTCTCTCTCGGAGTCACCTAGTGCAG”, 17400 fluorescence intensity (a.u.); under “TTGTAGAAGTTGAATTTGGTTTTACATATTTGTGGAGTGACGGAGTCACCTAGTGCAG”, 61600 fluorescence intensity (a.u.).
Under “TGACAGCCACAAGTATGATGTGATAAAGTGTGGCTATAAACGGAGTCACCTAGTGCAG” stands 65500 fluorescence intensity (a.u.).
